# Screen size: about 96,000 compounds; about 19,000 (20%) were called active. A selection follows. Values without a mark were called inactive.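 How the source made its calls: active means blocking of liver enzyme CYP2C9 beyond about 50% at 5 µM (limit read from the data); inactive means the rest.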
# Target: Cytochrome P450 2C9 (Homo sapiens) (UniProt P11712)
# Assay: blockers of cytochrome P450 2C9 activity – biochemical, luminescence, ADME assay, primary screen (AID 777)
# Conditions: CYP2C9 Supersomes, luciferin-H conversion, at 5 µM, stronger effect = higher value
# Chain of Cytochrome P450 2C9 (Homo sapiens) (P11712 whole entry, looked up): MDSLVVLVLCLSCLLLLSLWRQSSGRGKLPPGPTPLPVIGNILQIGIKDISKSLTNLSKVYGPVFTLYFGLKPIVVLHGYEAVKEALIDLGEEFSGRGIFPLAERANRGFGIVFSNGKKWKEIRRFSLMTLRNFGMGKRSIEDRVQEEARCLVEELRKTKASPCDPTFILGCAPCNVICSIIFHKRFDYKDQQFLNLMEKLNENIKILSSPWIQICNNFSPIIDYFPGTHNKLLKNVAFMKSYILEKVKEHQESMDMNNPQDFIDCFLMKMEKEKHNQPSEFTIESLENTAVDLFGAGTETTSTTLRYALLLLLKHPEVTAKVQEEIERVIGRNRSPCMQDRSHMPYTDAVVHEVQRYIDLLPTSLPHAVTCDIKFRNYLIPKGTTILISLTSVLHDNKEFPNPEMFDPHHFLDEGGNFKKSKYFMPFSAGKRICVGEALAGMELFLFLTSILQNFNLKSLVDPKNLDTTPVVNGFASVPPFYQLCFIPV
row,Compound,inhibition
1,CCOc1ccccc1-n1c(SCC(=O)N2CCCC2)nnc1-c1ccoc1C,8.8%
2,Cc1ccc2nc(SC(C)C(=O)NCc3ccco3)[nH]c2c1 (configuration not stated),44.2%
3,O=C(O)CCN1C(=O)CC2(CCCCC2)C1=O,11.2%
4,COc1ccc(COC(=O)c2n[nH]c3ccccc23)cc1F,54.1% (active)
5,Cc1cc(NC(=O)CN2CCC(O)(c3cccc(F)c3)CC2)no1,23.3%
6,O=C(Cn1nnc(-c2ccccc2)n1)NCc1ccc2c(c1)OCO2,50.4% (active)
7,COC(=O)C(C)n1cnc2c(nnn2-c2cccc(Cl)c2)c1=O (configuration not stated),1.7%
8,Cc1ccc(C(=O)Nc2ccc3c(c2)OCO3)cc1S(=O)(=O)N1CCCCC1,93.3% (active)
9,CC(C)(C)C(=O)CCN1C(=O)C2(OCCO2)c2ccccc21,7.8%
10,COc1ccc(N2C(=O)CC(N3CCC(C(N)=O)CC3)C2=O)cc1 (configuration not stated),-20.9%
11,O=C(NCCCNCc1ccccc1)c1ccc(/C=N/O)nc1,-11.5%
12,CC1CN(Cc2nc3c(c(=O)n(C)c(=O)n3C)n2Cc2cccc(Cl)c2)CC(C)O1 (configuration not stated),28%
13,N#Cc1ccc(Oc2cc(C(F)(F)F)nc(-c3ccccn3)n2)cc1,42%
14,CC1CCN(c2nc3c(c(=O)[nH]c(=O)n3C)n2CCCc2ccccc2)CC1,40.9%
15,O=C1CC(Cc2ccccc2)C(=O)N1c1ccc(Cl)cn1 (configuration not stated),20.3%
16,COc1ccc(NC(=O)c2cccc(NC(=O)c3ccco3)c2)c(OC)c1,-50.5%
17,COc1cc(/C=N\NC(=O)CNC(=O)c2cccc([N+](=O)[O-])c2)ccc1O,-11.8%
18,CCCc1cc(-c2n[nH]c(=S)n2Cc2ccccc2)cs1,38.6%
19,O=C(/C=C\NCC(=O)c1ccccc1)c1ccccc1,12.9%
20,O=C(NC1CCCCC1)c1cc([N+](=O)[O-])ccc1N1CCOCC1,1.4%
21,CC(C)c1nc(N2CCOCC2)c(C#N)c2c1COC(C)(C)C2,61.7% (active)
22,COc1ccc(CCNC(=O)CCCCn2c(=O)[nH]c3ccccc3c2=O)cc1OC,68.4% (active)
23,Cc1ccc(C(=O)NCCNS(=O)(=O)c2ccccc2)cc1,60% (active)

row,Compound,inhibition
1,C=CCn1c(=S)[nH]c2nc3c(cc2c1=O)COC(C)(C)C3,31.2%
2,COC(=O)Nc1ccc(S(=O)(=O)N(C)CC(F)(F)C(F)F)cc1,59.2% (active)
3,CCc1ccccc1NC(=O)CN(C)S(=O)(=O)c1ccc2c(c1)c(=O)n(C)c(=O)n2C,-17.2%
4,CC(C)C(C(=O)NC1CCCCC1)N(CC1CCCO1)C(=O)CNS(=O)(=O)c1ccc(F)cc1 (configuration not stated),-3.2%
5,Cc1ccc(Nc2nc(C)cc(C)c2C(N)=O)cc1,6.2%
6,CCOC(=O)c1sc(NC(=O)C(CC)Sc2nccn2C)nc1C (configuration not stated),45.4%
7,CCOC(=O)c1c(NC(=O)CCC(=O)NCc2ccco2)sc2c1CCCC2,41.9%
8,CCn1ncc(C2=NOC(C(=O)Nc3ccccc3C(=O)OC)C2)c1C (configuration not stated),-34.3%
9,COC(=O)C(C)N(C#N)c1nc(C)nc(C)n1 (configuration not stated),-136%
10,O=C(CCCN1C(=O)c2ccccc2C1=O)Oc1ccc(Cl)cc1,19.8%
11,O=C(c1ccc2c(c1)OCO2)N1CCNc2ccccc2C1,-40.3%
12,CC(=O)c1cc(-c2ccccc2)[nH]c1N1CCCC1,12.9%
13,Cc1c(-c2ccccc2)cn2c1-c1ccc(C)n1CC2,-10.8%
14,Cc1ccc(-c2nc(C)sc2CC(=O)O)cc1,5.6%
15,COc1ncnc2sc3c(c12)CCCC3,19.3%
16,CCn1c(SCC(=O)Nc2cccc(F)c2)nnc1-c1cc2cc(Br)ccc2o1,36%
17,Cn1cccc1Cc1nnc(SCC(=O)NCCc2ccccc2)n1-c1ccc(F)cc1,48.3%
18,COc1ccc(Cn2nnc3c(=O)[nH]c(C4CCN(C(=O)c5ccccc5Cl)CC4)nc32)cc1,79.7% (active)
19,O=C(Nc1nnc(CCOCCOCCc2nnc(NC(=O)c3ccco3)s2)s1)c1ccco1,19.4%
20,CCCCOC(=O)c1ccc(N2C(=O)CC(N3CCN(C/C=C/c4ccccc4)CC3)C2=O)cc1 (configuration not stated),60.1% (active)
21,COc1ccccc1CNC(=O)C1CCN(c2nc3ccccc3o2)CC1,-3.9%
22,O=c1[nH]c2ccccc2n2c(-c3ccccc3)nnc12,62% (active)
23,Cc1nn(-c2ncc(C(F)(F)F)cc2Cl)c(=O)n1-c1ccccc1,-45.3%

row,Compound,inhibition
1,c1ccc(-c2cn3c(n2)CCc2ccc4cccnc4c2-3)cc1,20.7%
2,O=C(Cn1cc(-c2nnnn2-c2ccc(Cl)cc2)c(=O)c2ccccc21)c1ccccc1,-11.4%
3,Cc1ccc(Oc2ccc(N)cc2)cc1,29.2%
4,CC1=C2C(=O)OC(c3ccoc3)C2(C)CCC1 (configuration not stated),57.9% (active)
5,Cc1cccc(NC(=O)c2ccc3ccccc3n2)n1,-0.8%
6,Cc1cc(NC(=O)COc2ccc(Cl)cc2Cl)n(CCC#N)n1,16.2%
7,CC(C)C1N=C2c3ccccc3N=C(SCC(=O)c3ccc(O)c(O)c3)N2C1=O (configuration not stated),51.3% (active)
8,CCC(=O)c1ccc(OCC(O)CN2C(=O)NC(C)(C)C2=O)cc1 (configuration not stated),0.4%
9,CCOC(=O)c1nc(N)sc1C(=O)OCC,4.2%
10,CC(NC(=O)Nc1ccccc1)c1ccccc1 (configuration not stated),7%
11,Cn1ccs/c1=N\S(=O)(=O)c1ccc(C(C)(C)C)cc1,67.2% (active)
12,O=C(c1ccco1)N1CCN(C(=O)C2c3ccccc3Oc3ccccc32)CC1,58.3% (active)
13,COC(=O)c1cc(C(=O)CSc2nc(C)cc(C)n2)ccc1O,6%
14,O=C(CSc1nnc(-c2cccnc2)n1Cc1ccco1)c1ccc(Cl)cc1,23.6%
15,CC(=O)C1C(c2cccc(Oc3ccccc3)c2)NC(=O)NC1(O)C(F)(F)F (configuration not stated),0.7%
16,CCc1c(C)nc(N2CCN(Cc3ccccc3)CC2)[nH]c1=O,10.1%
17,CC(=O)Nc1ccn(Cc2c(F)cccc2Cl)n1,6.2%
18,Cc1cc(C)c2c3c(sc2n1)C(c1ccccc1)C(C#N)=C(N)O3 (configuration not stated),11%
19,Cc1nc(SCC(=O)Nc2cc(C)on2)c2c3c(sc2n1)CCCC3,-1.7%
20,COCCn1nnnc1C(c1ccccc1Cl)N1CCN(c2ccccc2OC)CC1 (configuration not stated),39.5%
21,CCOc1ccccc1NC(=O)C12CC3CC(C1)CC(c1ccc(C)cc1)(C3)C2,-16%
